This is an account of results in paper PMC5540273 (PLoS ONE, 2017).

Where only a bound is given, the exact number is not on record here.

As a reminder, the Kd is the equilibrium constant for the complex coming apart. Read a high Kd as lower affinity.
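Further: kd values determined as follow-up on hits from a single-replicate KINOMEscan panel screen.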

The first assay has as its system T1, MEK5.
T1 construct: gene MAP2K5
The compound `Cn1cncc1-c1cc2c(Nc3ccc(OCc4ccccc4)cc3)ncnc2cn1` [GW281179] yielded a Kd of 140 nM.

The compound `CS(=O)(=O)CCNCc1nc(-c2ccc3ncnc(Nc4ccc(OCc5ccccc5)c(Cl)c4)c3c2)cs1.Cl` [GW582764] registered a Kd of 700 nM.

In turn, `CS(=O)(=O)CCNCc1nc(-c2ccc3ncnc(Nc4ccc5c(cnn5Cc5ccccc5)c4)c3c2)cs1.Cl.Cl` [GW569716] displayed a Kd of 43 nM.

In turn, `COc1cc2ncnc(Nc3cccc(Br)c3)c2cc1OC.Cl` [GI230329] had a Kd of 700 nM.

On to `COC(=O)C(NC(=O)NC1CCN(c2ccnc(Nc3ccc(F)cc3)n2)C1)c1ccccc1` (stereo not drawn) [GSK1379712], for which the Kd is 270 nM.

Consider `CS(=O)(=O)Cc1ccc(Nc2nccc(-c3c(-c4cccc(NC(=O)C5CCCCC5)c4)nn4ncccc34)n2)cc1` [GSK350559], for which binding was put at a Kd of 35 nM.

In turn, `Nc1ncnc2occ(-c3ccc4c(c3)CCN4C(=O)Cc3cc(F)ccc3F)c12` [GSK2645446] returned a Kd of 750 nM.

In a further assay the test system is T2, MLCK.
T2 construct: gene MYLK3
Regarding `CS(=O)(=O)CCNCc1nc(-c2ccc3ncnc(Nc4ccc(OCc5ccccc5)c(Cl)c4)c3c2)cs1.Cl` [GW582764], the Kd is > 10000 nM.

`O=C(Nc1n[nH]c2nc(-c3cccs3)c(Br)cc12)C1CCCC1` [SB-743341]: binding was put at a Kd of 290 nM.

Turning to `O=C(Nc1n[nH]c2nc(-c3cccs3)c(Br)cc12)C1CC1` [SB-735297], the affinity, expressed as Kd, was 180 nM. This Kd lies about 1.6-fold lower than the previous one.

The next assay has as its system MYLK2.
The compound `O=C(Nc1n[nH]c2nc(-c3ccco3)c(Br)cc12)C1CCN(Cc2ccccc2)C1.O=C(O)[C@H](O)[C@@H](O)C(=O)O` (stereo not drawn) [SB-742034] returned a Kd of 460 nM. In other words, the sub-micromolar range.

As to `O=C(Nc1n[nH]c2cc(-c3ccsc3)ccc12)C1CC1` [SB-732932], binding was put at a Kd of 41 nM.

Consider `Nc1cccc(-c2ccc3c(N)n[nH]c3c2)n1` [GSK2192730], for which the Kd was determined as 180 nM.

`O=C(Nc1n[nH]c2nc(-c3cccs3)c(Br)cc12)C1CCCC1` [SB-743341] yielded a Kd of 26 nM.

`O=C(Nc1n[nH]c2nc(-c3cccs3)c(Br)cc12)C1CC1` [SB-735297]: the Kd was found to be 8.4 nM.

The test system of another assay is PDGFRB.
Compound `Cc1ccc(NC(=O)c2ccc(Cl)cc2)cc1-c1ccc(C(=O)Nc2ccncc2)cc1` [GSK1398467] registered a Kd of 9.7 nM.

As for `Cc1ccc(NC(=O)Nc2ccccc2F)cc1-c1ccc(C(=O)Nc2ccncc2)cc1` [GSK1398477], the affinity, expressed as Kd, was 47 nM.

With `Cc1ccc(NC(=O)Nc2ccc(Cl)c(C(F)(F)F)c2)cc1-c1ccc(C(=O)Nc2ccncc2)cc1` [GSK1398470], the Kd came to 270 nM.

As for `O=C(Nc1n[nH]c2cc(-c3ccsc3)ccc12)C1CC1` [SB-732932], binding was put at a Kd of 700 nM.

`Cc1ccc(NC(=O)Nc2ccccc2)cc1-c1ccc(C(=O)Nc2ccncc2)cc1` [GSK1398471] returned a Kd of 28 nM.

Turning to `CS(=O)(=O)Cc1ccc(Nc2nccc(-c3c(-c4cccc(NC(=O)C5CCCCC5)c4)nn4ncccc34)n2)cc1` [GSK350559], binding was characterised by a dissociation constant (Kd) of 74 nM.

In turn, `Cc1ccc(NC(=O)Nc2ccc(Cl)cc2)cc1-c1ccc(C(=O)Nc2ccncc2)cc1` [GSK1398472] yielded an equilibrium dissociation constant (Kd) of 86 nM.

Take `Cc1cnc(N)c(/C=C/c2cncc(C(=O)NCCc3ccc(Cl)cc3Cl)c2)c1.Cl` [GSK190937]: the dissociation constant Kd came to 140 nM.

`COc1cccc(NC(=O)Nc2ccc(C)c(-c3ccc(C(=O)Nc4ccncc4)cc3)c2)c1` [GSK1398474] had a Kd of 40 nM.
